Measurements published in PubChem BioAssay AID623901 (Broad Institute, 2012).
Values joined by “and” are separate entries in the source; they are usually repeats but may differ in a detail not shown here. Identical values can stand only once. Screen size: about 340,000 compounds; about 470 (0.14%) were called active. This is one part of a sample in which actives are shown more often than they occur. A number with no mark means an inactive call.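 Rule for the calls: active = mean activation of 30% or more, with every replicate also reaching 30%; inconclusive = mean activation of 30% or more but some replicate falls short; inactive = the rest.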

Experiment: small molecules raising miR-122 sensor signal – cell-based, Huh7 psiCHECK-miR122, Renilla luciferase, single point, primary screen (AID 623901);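 note: 0% = median of neutral control wells and 100% = median of positive control wells; higher luciferase signal means stronger suppression of miR-122 activity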
Conditions: 48 h, at 12.5 µM, hits give high values

Question: With `C[C@@H]1CN([C@H](C)CO)S(=O)(=O)c2ccc(-c3cncnc3)cc2O[C@@H]1CN(C)Cc1ccccn1` as the molecule, how does the activation read?
Answer: 5.28%

Question: With `C[C@H]1CN([C@@H](C)CO)C(=O)c2cc(C#CC3(O)CCCC3)cnc2O[C@@H]1CN(C)C(=O)Cc1ccccc1` as the molecule, how does the activation read?
Answer: 0.596%

Question: With `C[C@H]1CN([C@@H](C)CO)C(=O)c2cc(-c3cccc(F)c3)cnc2O[C@@H]1CN(C)S(C)(=O)=O` as the molecule, how does the activation read?
Answer: -3.18%

Question: For `C[C@H]1CN([C@@H](C)CO)C(=O)c2cc(C3=CCCCC3)cnc2O[C@@H]1CN(C)C(=O)Cc1ccccc1`, which activation is on record?
Answer: -4.91% and -1.39%

Question: For `C[C@H](O)C#Cc1ccc2c(c1)O[C@H](CN(C)C)[C@@H](C)CN([C@H](C)CO)S2(=O)=O`, which activation is on record?
Answer: 4.16%

Question: With `Cc1c(-c2ccccc2)cn2c1-c1ccc(C)n1CC2` as the molecule, how does the activation read?
Answer: -248%

Question: For `C[C@@H]1CN([C@H](C)CO)C(=O)c2cc(C#CCN(C)C)cnc2O[C@H]1CN(C)C(=O)Cc1ccncc1`, which activation is on record?
Answer: 2.45%

Question: For `CCCNC(=O)N(C)C[C@H]1Oc2ncc(C#C[C@@H](C)O)cc2C(=O)N([C@@H](C)CO)C[C@@H]1C`, which activation is on record?
Answer: 7.15%

Question: With `C[C@@H]1CN([C@@H](C)CO)S(=O)(=O)c2ccc(C#Cc3ccccc3)cc2O[C@@H]1CN(C)C(=O)Nc1ccccc1` as the molecule, how does the activation read?
Answer: -3.74%

Question: Which activation does the source give for `C[C@@H]1CN([C@H](C)CO)C(=O)c2cc(-c3ccccc3F)cnc2O[C@H]1CN(C)C(=O)NC1CCCCC1` here?
Answer: -3.04%

Question: Which activation does the source give for `CNC[C@@H]1Oc2cc(-c3ccccc3OC)ccc2S(=O)(=O)N([C@@H](C)CO)C[C@H]1C` here?
Answer: -2.47%

Question: For `CCC(=O)N(C)C[C@@H]1Oc2cc(C#C[C@H](C)O)ccc2S(=O)(=O)N([C@H](C)CO)C[C@@H]1C`, which activation is on record?
Answer: 5.93%

Question: For `COc1ccccc1-c1cnc2c(c1)C(=O)N([C@H](C)CO)C[C@H](C)[C@H](CN(C)C(=O)CN(C)C)O2`, which activation is on record?
Answer: -1.92%

Question: For `O=C(CCc1ccc(S(=O)(=O)NC2CCCCC2)cc1)NCc1ccccc1`, which activation is on record?
Answer: -101%

Question: For `CC(C)CNS(=O)(=O)c1ccc(OCC(=O)Nc2ccc3c(c2)OCO3)c(Cl)c1`, which activation is on record?
Answer: -303%

Question: Which activation does the source give for `CCCN(C)C[C@H]1Oc2ncc(-c3ccccc3OC)cc2C(=O)N([C@H](C)CO)C[C@H]1C` here?
Answer: -2.24%

Question: With `C[C@@H]1CN([C@H](C)CO)C(=O)c2cc(-c3ccc(F)cc3)cnc2O[C@@H]1CN(C)Cc1ccc(C(=O)O)cc1` as the molecule, how does the activation read?
Answer: -8.09%

Question: With `CCC(=O)N(C)C[C@H]1Oc2cc(-c3cccc(C#N)c3)ccc2S(=O)(=O)N([C@@H](C)CO)C[C@@H]1C` as the molecule, how does the activation read?
Answer: -7.09%

Question: For `CCOc1ccccc1N1CCN(C(=O)c2ccc3[nH]c(C)c(C)c3c2)CC1`, which activation is on record?
Answer: -100%

Question: For `C[C@H](CO)N1C[C@H](C)[C@H](CN(C)CC2CCCCC2)Oc2c(NC(=O)c3cnccn3)cccc2C1=O`, which activation is on record?
Answer: -119%

Question: Which activation does the source give for `O=S(=O)(N/N=C\c1cccn1-c1ccccc1)c1ccc2ccccc2c1` here?
Answer: -97.9%

Question: Which activation does the source give for `C[C@H](CO)N1C[C@H](C)[C@H](CN(C)Cc2ccccn2)Oc2ncc(C#CCc3ccccc3)cc2C1=O` here?
Answer: -4.42%

Question: For `CCCN(C)C[C@@H]1Oc2cc(C#CCc3ccccc3)ccc2S(=O)(=O)N([C@H](C)CO)C[C@@H]1C`, which activation is on record?
Answer: 7.02%

Question: For `COc1ccccc1CNc1nc(Nc2ccccc2Cl)c2sccc2n1`, which activation is on record?
Answer: 44.5% (active)

Question: For `CCC(=O)N(C)C[C@@H]1Oc2cc(C#C[C@H](C)O)ccc2S(=O)(=O)N([C@@H](C)CO)C[C@H]1C`, which activation is on record?
Answer: -2.5%

Question: For `COc1ccccc1-c1ccc2c(c1)O[C@@H](CN(C)C(=O)Nc1ccccc1)[C@H](C)CN([C@@H](C)CO)S2(=O)=O`, which activation is on record?
Answer: -1.07%
